Source: the supplement of paper PMC8253809
Where “and” joins values, the source holds several entries; their conditions need not be identical. Identical values can stand only once.

Experiments:
Experiment in all cases: growth inhibition (% activity, log2 RLU normalised to DMSO / staurosporine); higher = more growth inhibition
Settings in all cases: 33 µM
DIPGX29 = test system: DIPGX29 (H3.3 K27M diffuse intrinsic pontine glioma line)
Method in brief: (§1)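 For each approved drug, the growth-inhibition value is the replicate median of per-plate normalised CellTiter-Glo data. Luminescence was log2-transformed and expressed as % activity between solvent and positive control wells. Drugs were applied in triplicate at a single final concentration of about 33 μM for 7 days at 37 °C, 5% CO2 to pHGG cell lines and H9-derived neural stem cells.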

DIPGX37 = test system: DIPGX37 (H3.3 K27M diffuse intrinsic pontine glioma line)
Method in brief: as §1

DIPGX7 = test system: DIPGX7 (H3.3 K27M diffuse intrinsic pontine glioma line)
Method in brief: as §1

DIPGX9 = test system: DIPGX9 (diffuse intrinsic pontine glioma line)
Method in brief: as §1

HGGX39 = test system: HGGX39 (paediatric high-grade glioma line)
Method in brief: as §1

HGGX6 = test system: HGGX6 (H3.3 G34R paediatric high-grade glioma line)
Method in brief: as §1

HNSC = test system: HNSC
Method in brief: as §1

SUDIPGIV = test system: SUDIPGIV (diffuse intrinsic pontine glioma line)
Method in brief: as §1

SUDIPGVI = test system: SUDIPGVI (diffuse intrinsic pontine glioma line)
Method in brief: as §1

SUDIPGXIII = test system: SUDIPGXIII (diffuse intrinsic pontine glioma line)
Method in brief: as §1

Row | Compound | growth inhibition (DIPGX29) | growth inhibition (DIPGX37) | growth inhibition (DIPGX7) | growth inhibition (DIPGX9) | growth inhibition (HGGX39) | growth inhibition (HGGX6) | growth inhibition (HNSC) | growth inhibition (SUDIPGIV) | growth inhibition (SUDIPGVI) | growth inhibition (SUDIPGXIII)
1 | C[C@@H]1C[C@H]2[C@@H]3CCC4=CC(=O)C=C[C@]4(C)[C@@]3(Cl)[C@@H](O)C[C@]2(C)[C@@]1(OC(=O)c1ccco1)C(=O)CCl | 2.55% | 2.99% | 2.36% | 5.3% | 6.75% | 4.28% | 0.466% | 14.2% | 2.53% | -3.14%
2 | OC(CCN1CCCC1)(c1ccccc1)C1CCCCC1 (stereo not given) | -1.59% | 0.342% | -1.45% | -1.38% | -2.22% | -0.386% | -0.926% | -0.217% | -0.619% | -1.02%
3 | CNC(=O)c1ccc(N2C(=S)N(c3ccc(C#N)c(C(F)(F)F)c3)C(=O)C2(C)C)cc1F | 0.905% | -0.457% | 1.36% | 1.43% | 6.4% | 1.33% | 4.97% | 1.84% | -1.51% | 1.86%
4 | CCOC(=O)C1=C[C@@H](OC(CC)CC)[C@H](NC(C)=O)[C@@H](N)C1 | -0.948% | 0.933% | -0.6% | -0.724% | -0.188% | 0.263% | 0.516% | 1.15% | 0.0268% | -0.397%
5 | CN(C)CCOC(C)(c1ccccc1)c1ccccn1 (stereo not given) | -1.53% | -0.506% | 0.0494% | -1.25% | 0.245% | -0.355% | -1.65% | -0.218% | -0.777% | 0.1%
6 | CCOC(=O)[C@H](CCc1ccccc1)N[C@H]1CS[C@H](c2cccs2)CN(CC(=O)O)C1=O | -2.15% | 0.457% | 0.303% | -0.286% | 0.0238% | 0.0397% | 1.94% | -0.624% | -2.82% | 0.0387%
7 | Fc1ccc(C(c2ccc(F)cc2)N2CCN(C/C=C/c3ccccc3)CC2)cc1 | 4.97% | 2.42% | 6.22% | 3.95% | 9.77% | 2.44% | 14.4% | 15.8% | 5.18% | 8.8%
8 | C[C@H](Cn1cnc2c(N)ncnc21)OCP(=O)(O)O | -1.46% | -3.07% | -1.11% | -0.823% | -1.24% | -0.0212% | -0.925% | -2.6% | -0.383% | 0.192%
9 | NC(N)=Nc1nc(CSCC/C(N)=N/S(N)(=O)=O)cs1 | -1.68% | -1.77% | -1.85% | -0.682% | -0.78% | -1.75% | -0.722% | -1.56% | -8.72% | -0.00988%
10 | CN1C(CCl)Nc2cc(Cl)c(S(N)(=O)=O)cc2S1(=O)=O (stereo not given) | 1.82% | 1.82% | 1.38% | 0.87% | 2.55% | 3.08% | 1.19% | 0.139% | 1.21% | -13.7%
11 | O=C1O[C@H]([C@@H](O)CO)C(O)=C1O | -0.099% | 2.39% | 0.0255% | -1.21% | 1.99% | -2.25% | 2.06% | 0.144% | -0.209% | -0.259%
12 | CCc1nc(N)nc(N)c1-c1ccc(Cl)cc1 | 16.1% | 2.67% | 1.94% | 4.42% | 7.42% | 2.78% | 6.9% | 12.6% | 7.22% | 4.01%
13 | Nc1ccc(S(=O)(=O)Nc2nccs2)cc1 | -2.53% | -1.47% | -1.25% | -0.733% | -2.1% | -3.04% | 5.4% | -1.7% | -2.69% | 0.0367%
14 | COc1cc2nc(N(C)CCCNC(=O)C3CCCO3)nc(N)c2cc1OC (stereo not given) | 0.0156% | 1.16% | -0.0243% | 0.217% | -0.734% | 1.08% | -0.343% | -0.994% | 1.28% | 1.78%
15 | c1ccc2c(CC3=NCCN3)cccc2c1 | 0.509% | 1.82% | 1.78% | 1.2% | 4.23% | -1.48% | 10% | 1.67% | 3.03% | 1.34%
16 | NCC[C@H](O)C(=O)N[C@@H]1C[C@H](N)[C@@H](O[C@H]2O[C@H](CN)[C@@H](O)[C@H](O)[C@H]2O)[C@H](O)[C@H]1O[C@H]1O[C@H](CO)[C@@H](O)[C@H](N)[C@H]1O | -1.74% and 1.77% | -1.47% and 4.24% | -2.3% and 3.01% | -2.19% and 1.75% | -0.158% and 4.96% | -2.78% and 2.92% | -1.9% and 2.1% | -1.35% and 2.18% | -1.89% and 2.2% | -0.125% and 0.203%
17 | NCCCC[C@H](N[C@@H](CCc1ccccc1)C(=O)O)C(=O)N1CCC[C@H]1C(=O)O | -0.869% | -1.25% | -0.813% | -0.846% | -1.12% | 1.27% | -1.56% | -0.401% | -1.38% | -4.08%
18 | O=C(O)C(=O)O.[NH-]C1CCCCC1[NH-].[Pt+2] (stereo not given) | -0.101% | 2.05% | -0.541% | 7.2% | -0.76% | 1.66% | 1.98% | -1.88% | 0.474% | 1.07%
19 | CCCc1nc(C(C)(C)O)c(C(=O)OCc2oc(=O)oc2C)n1Cc1ccc(-c2ccccc2-c2nnn[nH]2)cc1 | -1% | 0.0168% | -0.622% | 0.493% | -1.5% | -3.62% | 12.4% | -1.28% | -2.12% | -2.02%
20 | CS(=O)(=O)c1ccc(C2=C(c3ccccc3)C(=O)OC2)cc1 | -1.33% | -0.751% | -1.9% | -1.51% | -1.94% | -2.78% | -3.76% | -4.83% | -0.628% | 0.203%

Row | Compound | growth inhibition (DIPGX29) | growth inhibition (DIPGX37) | growth inhibition (DIPGX7) | growth inhibition (DIPGX9) | growth inhibition (HGGX39) | growth inhibition (HGGX6) | growth inhibition (HNSC) | growth inhibition (SUDIPGIV) | growth inhibition (SUDIPGVI) | growth inhibition (SUDIPGXIII)
21 | Cc1cc2nc3c(=O)[nH]c(=O)nc-3n(C[C@H](O)[C@H](O)[C@H](O)CO)c2cc1C | -1.75% | 2.89% | 0.461% | -0.233% | 2.78% | -1.29% | 6.98% | 4.43% | 2.29% | 1.1%
22 | CC(=O)/N=c1/sc(S(N)(=O)=O)nn1C | 1.46% | 2.45% | 2.3% | 1.1% | 4.29% | 1.67% | 5.67% | 0.751% | 1.6% | -14.4%
23 | COc1cccc(N(C)C(=S)Oc2ccc3c(c2)CCCC3)n1 | 2.16% | 1.79% | 1.25% | 2.82% | 2.33% | 1.82% | 1.51% | 0.755% | 2.8% | 1.12%
24 | Nc1cccc2c1C(=O)N(C1CCC(=O)NC1=O)C2=O (stereo not given) | 0.275% | 2% | 0.718% | -0.934% | -1.86% | -0.402% | 0.283% | -0.313% | 0.743% | -1.19%
25 | NS(=O)(=O)c1cc(Cl)c(Cl)c(S(N)(=O)=O)c1 | -2.92% | -0.619% | 1.34% | -2.39% | -1.33% | -5.6% | 21.2% | -2.27% | -8.85% | 2.33%
26 | CCC(C)(C)C(=O)O[C@H]1C[C@@H](C)C=C2C=C[C@H](C)[C@H](CC[C@@H]3C[C@@H](O)CC(=O)O3)[C@H]21 | 6.91% | -7.26% | 9.48% | 1.4% | 15.7% | 11.3% | 60.4% | 19% | -11.4% | 3.91%
27 | C#CCN[C@@H]1CCc2ccccc21 | 1.3% | 4.12% | 1.95% | 1.74% | 3.31% | -0.441% | 12.3% | 2.79% | 1.93% | 0.598%
28 | O=S(=O)(O)Oc1ccc(C(c2ccc(OS(=O)(=O)O)cc2)c2ccccn2)cc1 | -1.54% | -1.27% | -2.88% | -1.22% | -0.859% | -1.53% | -1.57% | -2.15% | -2.91% | 0.476%
29 | CCS(=O)(=O)CCn1c([N+](=O)[O-])cnc1C | -0.456% | 1.05% | -1.24% | -0.171% | -0.367% | -1.57% | -1.98% | -0.809% | -3.73% | 0.464%
30 | [Na+].[Na+].[Na+].[O]=[V]([O-])([O-])[O-] | -1.42% | 0.923% | -1.78% | 0.306% | 0.285% | -0.94% | -0.354% | -2.76% | -0.971% | 1.36%
31 | Cn1ccnc1S | -2.03% | -0.808% | -1.31% | -0.195% | -0.799% | -0.968% | -4.2% | -2.69% | -1.6% | -8.17%
32 | COc1ccc(CN2CCN(C(c3ccc(F)cc3)c3ccc(F)cc3)CC2)c(OC)c1OC | 3.37% | 4.29% | 2.14% | 3.16% | 7.88% | 4.43% | 7.5% | 2.85% | 3.72% | -11.1%
33 | CC1(C)O[C@@H]2[C@@H](CO[C@@]3(COS(N)(=O)=O)OC(C)(C)O[C@@H]23)O1 | -3.02% | -1.66% | -1.31% | -2.57% | -2.13% | -3.4% | -3.88% | -3.39% | -3.08% | -0.599%
34 | Cn1nnc2c(C(N)=O)ncn2c1=O | -1.97% | 0.303% | -1.33% | -1.07% | -1.58% | -0.426% | 9.79% | -4.09% | 0.031% | -1.62%
35 | O=C1CN2Cc3c(ccc(Cl)c3Cl)N=C2N1 | -0.095% | -0.968% | -0.492% | 0.847% | 3.51% | 9.62% | -2.73% | -0.36% | 0.709% | -4.79%
36 | C[C@H](CCC(=O)O)[C@H]1CC[C@H]2[C@@H]3CC[C@@H]4C[C@H](O)CC[C@]4(C)[C@H]3CC[C@]12C | -0.532% | -0.978% | -2.9% | -2.11% | 0.371% | -1.49% | -2.18% | -1.6% | -1.83% | 1.26%
37 | CCCCOc1cc(C(=O)NCCN(CC)CC)c2ccccc2n1 | 8.77% | 4.81% | 9.69% | 3.99% | 6.11% | 5.06% | 13.1% | 2.91% | 3.16% | 1.33%
38 | Cc1c(-c2ccc(O)cc2)n(Cc2ccc(OCCN3CCCCCC3)cc2)c2ccc(O)cc12 | 22.4% | 0.0572% | 20.3% | 1.94% | 8.64% | 16.4% | 26.1% | 18.8% | -5.95% | 1.05%
39 | CC(C)(C)C(=O)OCOP(=O)(COCCn1cnc2c(N)ncnc21)OCOC(=O)C(C)(C)C | 7.13% | 8.8% | 8.24% | 19.5% | 11.8% | 7.96% | 47.8% | 13.4% | 2.68% | 3.59%
40 | CC(COc1ccccc1)N(CCCl)Cc1ccccc1 (stereo not given) | -2.73% | -0.547% | 0.876% | -1.7% | -4.31% | -3.53% | 41.4% | -2.44% | -7.02% | 1.89%
